About 83,000 compounds went through this panel and 20% of them were active in at least one assay; those are over-represented in the sample as a whole.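 Negative percent growth values reflect cell death: -40 means 40% of the cells present at the start died, and -100 means all died.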 Values without a mark were called inactive. Active and inactive are the calls of the source. How the source made its calls: active means growth percent below 10; inactive means the rest.

The first test has as its system BT-549 breast. The test is described as follows: NCI-60 one-dose screen, 48 h (100 = growth as untreated, 0 = no growth, -100 = all killed). As to conditions: 10 µM.
As to `Nc1nc(Nc2ccc(Cl)cc2)n(Cc2cccc(Br)c2)n1`, the growth is -51.4% (active).

With `COc1ccc(N(C)c2cc(C#N)nc3ccccc23)cc1N`, the growth was 94.1%.

For the molecule `CCOc1ccc(Nc2nc3ccccc3nc2Nc2ccc(OCC)cc2)cc1`, the growth is 70.7%.

Consider `NS(=O)(=O)c1ccc(NC(=O)CSc2ccc(-c3ccccc3)nn2)c(Br)c1`, for which the growth is 46.3%.

As to `COc1ccc(OC)c(/C=N/NC(=O)c2ccc3nc(-c4ccc(Cl)cc4)[nH]c3c2)c1`, the growth was 74.3%.

Regarding `N#Cc1c(NC(=O)c2ccc(C(F)(F)F)cc2)sc2c1CCC(=O)C2`, the growth is -80.6% (active).

As for `COc1ccc(-c2cc(-c3cc(C(=O)c4ccc(Br)cc4)n4ccc(C)cc34)nc(N)c2C#N)cc1`, the growth was 104%.

As for `CN1C(=O)N(C)C2SC(N/N=C/c3cccs3)=NC21` (stereo unspecified), the growth is 21.4%.

Turning to `CN1CCN(Cc2ccc(NC(=O)c3cncc(C#Cc4cnc5ccc(N[C@@H]6CCOC6)nn45)c3)cc2C(F)(F)F)CC1`, the growth is -71.3% (active).

For `COc1cc(C2CC(c3ccc(C)cc3)=Nc3c(N)nc(N)nc3N2)ccc1Oc1nc(Nc2ccc(F)cc2)nc(N(C)C)n1` (stereo unspecified), the growth is 65.4%.

Take `CC1=C2C(=C[C@@](C)(CO)[C@@H]2O)/C(=N\N)[C@](C)(O)C12CC2`: the growth is -71.7% (active).

Turning to `Cc1ccc(NCC(=O)Nn2c(COc3ccccc3)nc3ccccc3c2=O)cc1`, the growth was 97.6%.

Consider `CN1C(=O)/C(=C/c2nccs2)SC1=S`, for which the growth was 90.2%.

Consider `Cc1ccc2nc(-c3ccc(-c4nnc(SCC(=O)Nc5ccc(Cl)cc5)o4)cc3)[nH]c2c1`, for which the growth was 65.9%.

`O=C1Nc2cc(Cl)ccc2/C1=C/c1cccc(OCc2ccccc2)c1`: the growth is -21.8% (active).

In the case of `CCOc1ccc(/C=N/NC(=O)Cn2nc(Cc3ccccc3)c3onc(C)c3c2=O)cc1`, the growth is 6.06% (active).

Turning to `O=C(CSc1nnc(-c2c[nH]c3ccccc23)n1-c1ccccc1)Nc1ccc(C(=O)/C=C/c2ccc(Cl)cc2)cc1`, the growth is 93.5%.

For the molecule `Oc1ccc(/C=C2\CCCc3cc4ccc(O)cc4[o+]c32)c(O)c1`, the growth was 23.3%.

As for `CCCSc1nc(NC2CC2)c(C#N)c(-c2ccc(OC)cc2)n1`, the growth was 88.1%.

For the molecule `COc1ccc(/C=C/C(=O)c2ccc(NC(=O)CN3C(=O)NC(C)(c4ccccc4)C3=O)cc2)cc1` (stereo unspecified), the growth was 71.6%.

Turning to `Brc1ccc(/C=N/Nc2ncnc3sc4c(c23)CCN(Cc2ccccc2)C4)cc1`, the growth is 102%.

`CC1(c2ccccc2)NC(=O)N(CC(=O)Nc2ccc(C(=O)/C=C/C=C/c3ccccc3)cc2)C1=O` (stereo unspecified): the growth was 38.9%.

With `O=C(c1ccc(Cl)cc1)C1[C@H](c2ccccc2Br)[C@@H](c2ccccc2)NC12C(=O)Nc1ccc(Cl)cc12` (stereo partly specified), the growth is 75.9%.

For `COc1ccc2nc(Cl)c(-c3cc(-c4ccccc4)nc(=S)[nH]3)cc2c1`, the growth is 14.7%.

As for `CC(=O)Oc1ccccc1C(=O)Oc1ccc(C(=O)/C=C/c2ccncc2)cc1`, the growth is 31%.

On to `c1ccc(C(=C(c2ccc(OCCN3CCCCC3)cc2)c2ccc(OCCN3CCCCC3)cc2)C2CCCC2)cc1`, for which the growth is -54.7% (active).

As for `CCCCSc1nc(Nc2ccc(/C(C)=N/NC(N)=S)cc2)c(C#N)c(-c2ccc(OC)cc2)n1`, the growth is 42.9%.

As to `COc1ccc(C(=O)Nc2ccc(-c3ccc4c(c3)NC(=O)/C4=C\c3ccc[nH]3)cc2)cc1`, the growth was 88.5%.

As to `COc1cccc(/C=C2\N=C(C)N(CCc3ccc(S(N)(=O)=O)cc3)C2=O)c1`, the growth was 100%.

As to `COc1ccc(-c2nc(-c3ccccc3)c(-c3ccccc3)n2-c2ccc(S(=O)(=O)Nc3ncccn3)cc2)cc1OC`, the growth was 68.3%.

As to `Cc1ccc(F)cc1N/C=c1\s/c(=C(\C#N)C(=O)Nc2ccccc2)n(-c2ccccc2)c1=O`, the growth was 99.7%.

Regarding `CC1(c2ccccc2)NC(=O)N(CC(=O)Nc2ccc(C(=O)/C=C/c3ccccc3)cc2)C1=O` (stereo unspecified), the growth is 36%.

For the molecule `COc1ccc(N2N=C(c3ccc4c(c3)OCCO4)CC2c2cccc(NC(=O)CCCNS(=O)(=O)c3ccc(F)cc3)c2)cc1` (stereo unspecified), the growth is 78.3%.

For the molecule `Cc1ccc(S(=O)(=O)c2nc(-c3ccccc3)oc2S(=O)(=O)CC(=O)N2CCCC2)cc1`, the growth is -24.4% (active).

Regarding `Cn1cc(/C=N/Nc2cccc(Cl)n2)c2ccccc21`, the growth was 43.4%.

As to `CN(C)c1ccc(/C=C/C(=O)c2ccc(NC(=O)CN3C(=O)NC(C)(c4ccccc4)C3=O)cc2)cc1` (stereo unspecified), the growth was 49.6%.

On to `O=C1N/C(=N\c2nccs2)S/C1=C\c1cccs1`, for which the growth is 44.2%.

Consider `O=C(c1ccc(O)cc1)C1[C@H](c2ccccc2Br)[C@@H](c2ccccc2)NC12C(=O)Nc1ccc(Cl)cc12` (stereo partly specified), for which the growth is 15.7%.

Another test deals with MDA-MB-435 melanoma. Described as above. As to conditions: 10 µM.
With `Nc1nc(Nc2ccc(Cl)cc2)n(Cc2cccc(Br)c2)n1`, the growth is -64.9% (active).

On to `COc1ccc(N(C)c2cc(C#N)nc3ccccc23)cc1N`, for which the growth was -22.4% (active).

For `CCOc1ccc(Nc2nc3ccccc3nc2Nc2ccc(OCC)cc2)cc1`, the growth was 52.9%.

For `NS(=O)(=O)c1ccc(NC(=O)CSc2ccc(-c3ccccc3)nn2)c(Br)c1`, the growth was 94.4%.

Take `COc1ccc(OC)c(/C=N/NC(=O)c2ccc3nc(-c4ccc(Cl)cc4)[nH]c3c2)c1`: the growth was 85.7%.

On to `N#Cc1c(NC(=O)c2ccc(C(F)(F)F)cc2)sc2c1CCC(=O)C2`, for which the growth was -41.4% (active).

As to `COc1ccc(-c2cc(-c3cc(C(=O)c4ccc(Br)cc4)n4ccc(C)cc34)nc(N)c2C#N)cc1`, the growth was 92.7%.

`CN1C(=O)N(C)C2SC(N/N=C/c3cccs3)=NC21` (stereo unspecified): the growth was -37.6% (active).

Regarding `CN1CCN(Cc2ccc(NC(=O)c3cncc(C#Cc4cnc5ccc(N[C@@H]6CCOC6)nn45)c3)cc2C(F)(F)F)CC1`, the growth is -87.6% (active).

In the case of `COc1cc(C2CC(c3ccc(C)cc3)=Nc3c(N)nc(N)nc3N2)ccc1Oc1nc(Nc2ccc(F)cc2)nc(N(C)C)n1` (stereo unspecified), the growth is 63.2%.

Turning to `CC1=C2C(=C[C@@](C)(CO)[C@@H]2O)/C(=N\N)[C@](C)(O)C12CC2`, the growth is -63.8% (active).

Turning to `Cc1ccc(NCC(=O)Nn2c(COc3ccccc3)nc3ccccc3c2=O)cc1`, the growth is 92.6%.

Regarding `CN1C(=O)/C(=C/c2nccs2)SC1=S`, the growth was 83.9%.

With `Cc1ccc2nc(-c3ccc(-c4nnc(SCC(=O)Nc5ccc(Cl)cc5)o4)cc3)[nH]c2c1`, the growth was 49.1%.

As to `O=C1Nc2cc(Cl)ccc2/C1=C/c1cccc(OCc2ccccc2)c1`, the growth is 10.5%.

Consider `CCOc1ccc(/C=N/NC(=O)Cn2nc(Cc3ccccc3)c3onc(C)c3c2=O)cc1`, for which the growth is 55.3%.

For `O=C(CSc1nnc(-c2c[nH]c3ccccc23)n1-c1ccccc1)Nc1ccc(C(=O)/C=C/c2ccc(Cl)cc2)cc1`, the growth was 64.1%.

Take `Oc1ccc(/C=C2\CCCc3cc4ccc(O)cc4[o+]c32)c(O)c1`: the growth is -40.7% (active).

As to `CCCSc1nc(NC2CC2)c(C#N)c(-c2ccc(OC)cc2)n1`, the growth is 106%.

For the molecule `COc1ccc(/C=C/C(=O)c2ccc(NC(=O)CN3C(=O)NC(C)(c4ccccc4)C3=O)cc2)cc1` (stereo unspecified), the growth was 16.7%.

In the case of `Brc1ccc(/C=N/Nc2ncnc3sc4c(c23)CCN(Cc2ccccc2)C4)cc1`, the growth was 73.5%.

Take `CC1(c2ccccc2)NC(=O)N(CC(=O)Nc2ccc(C(=O)/C=C/C=C/c3ccccc3)cc2)C1=O` (stereo unspecified): the growth was 37.1%.

As for `O=C(c1ccc(Cl)cc1)C1[C@H](c2ccccc2Br)[C@@H](c2ccccc2)NC12C(=O)Nc1ccc(Cl)cc12` (stereo partly specified), the growth is -35.1% (active).

Regarding `COc1ccc2nc(Cl)c(-c3cc(-c4ccccc4)nc(=S)[nH]3)cc2c1`, the growth was -27.6% (active).

For `CC(=O)Oc1ccccc1C(=O)Oc1ccc(C(=O)/C=C/c2ccncc2)cc1`, the growth was 23.2%.

In the case of `c1ccc(C(=C(c2ccc(OCCN3CCCCC3)cc2)c2ccc(OCCN3CCCCC3)cc2)C2CCCC2)cc1`, the growth was -98.5% (active).

Regarding `CCCCSc1nc(Nc2ccc(/C(C)=N/NC(N)=S)cc2)c(C#N)c(-c2ccc(OC)cc2)n1`, the growth is 59.3%.

As to `COc1ccc(C(=O)Nc2ccc(-c3ccc4c(c3)NC(=O)/C4=C\c3ccc[nH]3)cc2)cc1`, the growth is 30.4%.

Take `COc1cccc(/C=C2\N=C(C)N(CCc3ccc(S(N)(=O)=O)cc3)C2=O)c1`: the growth is 114%.

Regarding `COc1ccc(-c2nc(-c3ccccc3)c(-c3ccccc3)n2-c2ccc(S(=O)(=O)Nc3ncccn3)cc2)cc1OC`, the growth was 95.1%.

As for `Cc1ccc(F)cc1N/C=c1\s/c(=C(\C#N)C(=O)Nc2ccccc2)n(-c2ccccc2)c1=O`, the growth is 98.5%.

On to `CC1(c2ccccc2)NC(=O)N(CC(=O)Nc2ccc(C(=O)/C=C/c3ccccc3)cc2)C1=O` (stereo unspecified), for which the growth was -23% (active).

Consider `COc1ccc(N2N=C(c3ccc4c(c3)OCCO4)CC2c2cccc(NC(=O)CCCNS(=O)(=O)c3ccc(F)cc3)c2)cc1` (stereo unspecified), for which the growth was 69.7%.

As for `Cc1ccc(S(=O)(=O)c2nc(-c3ccccc3)oc2S(=O)(=O)CC(=O)N2CCCC2)cc1`, the growth was -99.3% (active).

For the molecule `Cn1cc(/C=N/Nc2cccc(Cl)n2)c2ccccc21`, the growth is 10.7%.

On to `CN(C)c1ccc(/C=C/C(=O)c2ccc(NC(=O)CN3C(=O)NC(C)(c4ccccc4)C3=O)cc2)cc1` (stereo unspecified), for which the growth was 34%.

As for `O=C1N/C(=N\c2nccs2)S/C1=C\c1cccs1`, the growth is 41.9%.

`O=C(c1ccc(O)cc1)C1[C@H](c2ccccc2Br)[C@@H](c2ccccc2)NC12C(=O)Nc1ccc(Cl)cc12` (stereo partly specified): the growth is -16.4% (active).

The values above are taken from PubChem BioAssay (NCI).
